Data published in PubChem BioAssay (NCI).
The panel holds about 79,000 compounds, 15% with a hit somewhere; the sample as a whole holds those more often. A number with no mark means an inactive call. The source made the active and inactive calls. No stated cut-off is given here; in the data, active means growth inhibition above about 70%; inactive means the rest.

What was measured:
[1] = NCI Yeast Anticancer Drug Screen. Data for the rad50 strain (AID 155);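 further: 0% = growth of vehicle-only cultures of the same strain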; details: S. cerevisiae rad50 strain growth inhibition; at 50.0 µM; active compounds read high
In short: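 Yeast carrying a defined DNA repair defect were exposed to test compounds, and growth was compared with vehicle-treated controls to give percent inhibition.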

[2] = NCI Yeast Anticancer Drug Screen. Data for the mec2-1 strain (AID 157); details: S. cerevisiae mec2-1 strain, at 50.0 µM, active compounds read high
In short: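 Mutant yeast (mec2-1) grown with compound; growth inhibition relative to vehicle control reported.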

[3] = NCI Yeast Anticancer Drug Screen. Data for the sgs1 mgt1 strain (AID 161);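 further: 0% = growth of cultures given vehicle only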; details: S. cerevisiae sgs1 mgt1 strain, at 50.0 µM, active compounds read high
In short: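 Compounds are added to genetically altered yeast, and growth is compared with cultures given vehicle alone to give percent inhibition.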

[4] = NCI Yeast Anticancer Drug Screen. Data for the cln2 rad14 strain (AID 165);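 further: 0% = growth equal to vehicle treated cultures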; details: S. cerevisiae cln2 rad14 strain, at 50.0 µM, active compounds read high
In short: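 Readout is yeast growth inhibition versus vehicle-treated controls, using a strain with cln2 and rad14 alterations exposed to compound.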

[5] = NCI Yeast Anticancer Drug Screen. Data for the bub3 strain (AID 167); details: S. cerevisiae bub3 mutant strain, at 50.0 µM, active compounds read high
In short: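 Compounds were applied to a genetically altered yeast strain carrying a cell-cycle control defect. Growth inhibition was scored against vehicle-treated controls.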

[6] = NCI Yeast Anticancer Drug Screen. Data for the mlh1 rad18 strain (AID 175); details: S. cerevisiae mlh1 rad18 strain growth inhibition; at 50.0 µM; active compounds read high
In short: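 Genetically defined yeast (DNA repair-deficient) exposed to compounds; growth inhibition determined relative to vehicle.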

Row | Compound | growth inhibition [1] | growth inhibition [2] | growth inhibition [3] | growth inhibition [4] | growth inhibition [5] | growth inhibition [6]
1 | O=C(Cl)C(Cl)(c1ccccc1)c1ccccc1 | 2.15% | 13.6% | 4.15% | -6.9% | 17.1% | 3.75%
2 | O=S1(=O)CCCCC1C(O)(c1ccccc1)c1ccccc1 (stereo not given) | 96% (active) | 94.2% (active) | 91.2% (active) | 95.5% (active) | 95.8% (active) | 96% (active)
3 | NC(N)=NCCS(=O)(=O)O | 5.8% | 7.35% | -2% | 9.1% | -2.35% | 20.4%
4 | O=C(O)C(C(=O)O)C(O)c1c2ccccc2cc2ccccc12 (stereo not given) | -10.3% | 16% | -4.35% | -47.6% | 0.6% | -1.05%
5 | C=C1C(=O)O[C@@H]2/C=C(/C)[C@@H](OC(C)=O)C[C@@H](O)/C(C)=C\[C@@H](OC(=O)[C@]3(C)O[C@@H]3C)[C@@H]12 | 11.3% | -0.85% | 16.2% | 20.5% | 13.4% | -63.6%
6 | O=C(Nn1cnc2ccccc2c1=O)c1ccc(NC(=S)Nc2ccccc2)cc1 | 63.5% | -16.4% | 52.7% | -27.8% | -1.45% | 7.5%
7 | Cc1ccccc1Nc1n[nH]c(=O)n1-c1ccccc1C | 4.05% | 6.65% | 1.75% | -12.5% | 1.15% | 2.9%
8 | CCN(CC)C(=O)C(C(=O)OC)c1ccccc1 (stereo not given) | -4.6% | -9.75% | 7.8% | -27.6% | 10% | 7.1%
9 | CCCCN(CCOc1ccnc(=O)[nH]1)CC(C)C | 6% | 13.2% | -3.2% | -35.5% | 11.3% | -7.7%
10 | Cn1c(=O)c(C(c2ccccc2)c2c(O)c3ccccc3n(C)c2=O)c(O)c2ccccc21 | 12.1% | 6.5% | -19.2% | -34% | 2.8% | 15.8%
11 | COc1ccc(/C=N/NC(=O)CCCCCCCCC(=O)N/N=C/c2ccc(OC)c(OC)c2)cc1OC | -26.4% | -13.4% | -23.4% | -50.2% | -0.75% | -12.5%
12 | CC(C)C1CCC(C)(C(=O)Oc2ccccc2-c2ccccc2)C1 (stereo not given) | 13.1% | 23.4% | 9.75% | -11.6% | 22.2% | 13.6%
13 | CC12CCC(/C(=C/N3CCCCC3)C1=O)C2(C)C (stereo not given) | 12.8% | 10.2% | 1.75% | -17.8% | 22.4% | 5.05%
14 | O=C(N/N=C/C1CCCCC1)C(=O)N/N=C/C1CCCCC1 | 4.45% | 6.65% | 8.55% | -7.45% | 28.2% | -58.5%
15 | CCOC(=O)C(Cc1cn(C(C)=O)c2ccccc12)P(=O)(OCC)OCC (stereo not given) | -12.7% | -21.6% | -15.2% | -1.15% | 1.05% | -27%
16 | CCc1ccccc1NC(=O)C(=O)C(C#N)c1ccccc1Cl (stereo not given) | -7.2% | -30.6% | -17.6% | 3.55% | 6.3% | -9.45%
17 | O=C(O)CCc1nc2ccccc2[nH]1 | -9.3% | -4.9% | -23.8% | 39.1% | -43.9% | -1%
18 | CC(=O)OC/C(C)=N\NS(=O)(=O)c1cc(Cl)c(Cl)cc1Cl | 15.1% | 16.4% | 15.8% | 13.8% | 6.8% | 13.5%
19 | NC1=NS(=O)(=O)Nc2nc(-c3ccc([N+](=O)[O-])cc3)[nH]c21 | -43% | -45.8% | -53% | -22.4% | -38.2% | -45%
20 | CC(=O)Nc1cc(F)c(N=Nc2ccc(F)cc2)c(F)c1 | 5.3% | -0.6% | 13.4% | -36.9% | -16.1% | 3.45%

Row | Compound | growth inhibition [1] | growth inhibition [2] | growth inhibition [3] | growth inhibition [4] | growth inhibition [5] | growth inhibition [6]
21 | CCCCOC(=O)OCCOCCOC(=O)OC(C)C(=O)OCCCC (stereo not given) | -16.9% | -22.4% | -10.2% | -21.3% | 1.7% | 10.8%
22 | Cc1ccc(SC(=O)Cc2ccc([N+](=O)[O-])cc2)cc1 | 96.6% (active) | 98% (active) | 98.2% (active) | 88.3% (active) | 96.2% (active) | 96.8% (active)
23 | CC[O-].CC[O-].O=C1c2ccccc2C(=O)c2c(O)ccc([O-])c21.O=C1c2ccccc2C(=O)c2c(O)ccc([O-])c21.[Ti+4] | -20.6% | 1.75% | -3.45% | -4.3% | -17.9% | -14.8%
24 | CC(=O)Nc1ccc(C(=O)NN2C(=O)C(Cl)/C2=C/c2ccco2)cc1 (stereo not given) | 1.1% | -8.55% | -28.8% | -4.75% | -22.8% | -20.4%
25 | O=C(OCCOc1ccc(Cl)cc1Cl)c1ccccc1O | -2.4% | -17.4% | -1.85% | -12.8% | 11.6% | 0.3%
26 | CC(=O)OCC1OC(Nc2[nH]c(=O)[nH]c(=O)c2N=O)C(OC(C)=O)C(OC(C)=O)C1OC(C)=O (stereo not given) | 5.75% | 3.75% | 0.95% | -1.5% | -1.7% | -10.3%
27 | O=C(Nc1ncnc2nc(-c3ccccc3)[nH]c12)c1ccccc1 | -30.1% | -16.9% | -5% | -56.3% | -6.65% | 5.95%
28 | CC(O)(c1ccco1)c1nc2ccccc2s1 (stereo not given) | -10.4% | 15.6% | 0.55% | -6.2% | -1.25% | -11.8%
29 | O=C(Nc1ccccc1)n1cc(-c2ccccn2)c(N2CCOCC2)n1 | -4.6% | -11.1% | 6.15% | -64.5% | -12.9% | -14.4%
30 | CC1CP(=O)(Cc2ccccc2)C(C)(c2ccccc2)C1=O (stereo not given) | -18.4% | -0.95% | 31.4% | -4.2% | 40.2% | -6.5%
31 | CC(=O)Oc1ccc([N+](=O)[O-])cc1 | 16.9% | 12.7% | 27.4% | -17.7% | -1% | 34%
32 | COc1ccc(/C=C/C(=O)OCCC(C)C)cc1 | 3.7% | -16.3% | 3.5% | 16.9% | -21.2% | -16.7%
33 | C[C@H]1O[C@@H](C(C)(C)C)OC(=O)[C@@H]1C(OC(=O)c1ccccc1)c1cccc2ccccc12 (stereo not given in full) | -0.1% | 3.15% | 12.1% | 25.3% | -3.45% | 8%
34 | CSC(c1ccc(Oc2ccccc2)cc1)=[N+]1CCCCC1 | 47.2% | 13.2% | 49.4% | 23.2% | 53.5% | 23.7%
35 | Cc1ccc(C(=O)c2ccccc2C(=O)O)cc1C | 4.35% | -4.35% | -17.9% | -18.4% | 9.2% | -18.6%
36 | Cc1[nH]c2ccccc2c1C1=CC(=O)c2ccccc2C1=O | 8.55% | 18% | 21.6% | 2.6% | -1% | 13.8%
37 | CC1=C(O)/C(=C/C(C)CCC/C(C)=C/C=C/C(C)CCCc2ccoc2)OC1=O (stereo not given) | 3.05% | -4.65% | 2.9% | 23.8% | 7.45% | 3.1%
38 | CCCCC/C(=C\c1ccccc1)C1OCC(COC(C)=O)O1 (stereo not given) | -37.6% | -5.8% | -2.25% | -30.2% | 40.8% | -2.6%
39 | O[C@]12c3ccccc3C1CCCCC2N1CCOCC1 (stereo not given in full) | -15.8% | -41% | -61% | -8.45% | -24.1% | -35.4%
40 | Cc1cccc(CC(N)C(=O)O)c1 (stereo not given) | -5.15% | 5.1% | -6.95% | -3.3% | 4% | -9.8%
